# A number with no mark means an inactive call.
# Assays:
# Settings in all cases: 60 µM; 5 days; temperature: 20 °C
# Meloidogyne hapla J2 = assay: proportion of mobile M. hapla J2 relative to DMSO control (fraction of DMSO control); higher = more viable, less nematicidal, active = 0.7 or less
# How it was run: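 About 25 M. hapla J2 were placed in each well of a 96-well plate in distilled water, and compound was pinned in to a final 60 µM with 0.6% v/v DMSO. The sealed plates were shaken at 200 rpm at 20 °C for 5 days, after which 2 µL of 1 M NaOH went into each well. Mobility was then scored under the microscope and divided by the mean value from DMSO-only wells on the same plate. Each plate held eight such DMSO wells, and two biological replicates were averaged.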
# [1] = system: Caenorhabditis elegans dauer (daf-2(e1370)); assay: proportion of mobile C. elegans dauer larvae relative to DMSO control (fraction of DMSO control); higher = more viable, less nematicidal, active = 0.63 or less; extreme values may be limits of the assay
# How it was run: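 The proportion of mobile worms, relative to DMSO wells, was scored by dissection microscope and averaged over two biological replicates. Worms were C. elegans dauers, about 20 per well in liquid NGM in 96-well plates, generated from synchronized larvae on MYOB plates with E. coli OP50 at 25 °C for 48 h. They were treated with compound pinned to 60 µM final (0.6% v/v DMSO) and kept in sealed plates shaken at 200 rpm for 5 days at 20 °C.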
# Ditylenchus dipsaci = assay: proportion of mobile D. dipsaci (mixed stage) relative to DMSO control (fraction of DMSO control); higher = more viable, less nematicidal, active = 0.86 or less; extreme values may be limits of the assay
# How it was run: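 Ditylenchus dipsaci nematodes were cultured on pea plants in Gamborg B-5 agar, then extracted into water through a filter funnel, and roughly 20 worms in distilled water were placed in each well of a 96-well plate. Compound was pinned in to a final concentration of 60 µM (0.6% v/v DMSO), and the sealed plates were shaken at 200 rpm for 5 days at 20 °C. Mobile worms were counted under the microscope after 2 µL of 1 M NaOH was added. Mobility is given relative to DMSO controls as the mean of two biological replicates.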
SMILES,proportion of mobile M. hapla J2 (Meloidogyne hapla J2),proportion of mobile C. elegans dauer larvae [1],proportion of mobile D. dipsaci (Ditylenchus dipsaci)
Cc1nc(CSc2nnc(-c3ccccc3)o2)cs1,0.282 (active),1,1
O=C(Nc1ccccc1-c1nc(-c2cccnc2)no1)c1cccc(Cl)c1,0.837,1,1
Clc1ccccc1-c1noc(-c2cccnc2)n1,0.883,1,1
COc1cccc(-c2noc(COc3ccccc3Cl)n2)c1,0.998,1,1
Brc1ccccc1-c1nc(-c2ccc3c(c2)OCO3)no1,1.04,1,1
c1ccc(-c2nc(C3CCCCC3)no2)cc1,0.956,1,1
Cc1ccccc1OCc1nc(-c2ccc3c(c2)OCO3)no1,0.878,1,1
COc1ccccc1-c1nnc(SCc2ccc(C#N)cc2)o1,0.897,1,1
O=C(CSc1nnc(-c2ccncc2)o1)Nc1cc(Cl)cc(Cl)c1,0.948,1,0.955
CCOc1nc(C)ccc1-c1noc(-c2ccccc2F)n1,0.851,1,1
Cc1cc(OCc2nc(-c3ccc(NC(=O)c4ccc5c(c4)OCO5)cc3)no2)ccc1Cl,0.843,1,1
COc1nc(-c2ccc(Cl)cc2)ccc1-c1noc(-c2ccncc2)n1,0.921,1,1
Clc1ccc(-c2noc(-c3ccncc3)n2)cc1,0.784,1,1
O=C(CSc1nnc(-c2cccc(Cl)c2)o1)N1CCCCC1,1,1,1
Fc1ccc(-c2noc(COc3ccccc3)n2)cc1,1.07,0.5 (active),1
Fc1ccc(-c2noc(COc3ccccc3Cl)n2)cc1,1.03,1,1
COc1cccc(-c2noc(CSc3ccccc3)n2)c1,1.03,1,1

SMILES,proportion of mobile M. hapla J2 (Meloidogyne hapla J2),proportion of mobile C. elegans dauer larvae [1],proportion of mobile D. dipsaci (Ditylenchus dipsaci)
Cc1cccc(-c2noc(COc3cc(C)ccc3C)n2)c1,1.04,1,1
Fc1ccc(-c2noc(-c3ccc(Cl)cc3)n2)cc1,1.03,1,1
Cc1ccccc1CSc1nnc(-c2ccccc2Cl)o1,0.888,1,1
c1ccc(OCc2nc(-c3cccs3)no2)cc1,0.652 (active),0.0278 (active),1
Cc1ccc(SC(C)c2nc(-c3cccnc3)no2)cc1 (configuration not stated),0.874,1,1
Cc1csc(NC(=O)CSc2nnc(-c3cccc(Cl)c3)o2)n1,1.05,1,1
CCOc1ccc(-c2nc(-c3ccc(Cl)cc3)no2)cc1,1,1,1
Cc1cnc(NC(=O)CSc2nnc(-c3cccc(Cl)c3)o2)s1,0.97,1,0.9
CCOc1ccc(-c2nc(-c3cccnc3)no2)cc1OCC,0.906,1,1
COc1cccc(-c2noc(COc3ccccc3C)n2)c1,0.861,1,1
Cc1cc(OCc2nc(-c3ccccn3)no2)cc(C)c1Cl,1.05,1,1
Cc1ccccc1-c1noc(-c2ccccc2OCC(N)=O)n1,0.993,1,1
O=C(CSc1nnc(-c2ccccc2)o1)Nc1ccc(Br)cc1F,0.992,1,1
Cc1ccc(-c2noc(COc3ccc(C)cc3C)n2)cc1,1.02,1,1
Clc1ccc(-c2noc(COc3ccc4c(c3)OCO4)n2)cc1,0.899,1,1
Fc1ccc(-c2nc(-c3ccc(Cl)cc3)no2)cc1,0.919,1,1
CCCC(=O)Nc1ccccc1-c1nc(-c2cccnc2)no1,1.04,1,1
